Compounds with a hit are over-represented: about 2.5% of the library has one in this group of screens.
ABCB6 inh MLPCN = human ABCB6 transporter inhibition. fluorescence ratio to DMSO, % at 10 µM. K562-ABCB6 porphyrin accumulation, flow cytometry, 1 h; hits give low values. actives 0.19% (n = 360,000). Q9NP58. AID 602162;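 active = fluorescence ratio to DMSO below 75%, the collection mean minus 3 SD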;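 also: signal is porphyrin accumulated inside mitochondria; lower ratio means ABCB6 inhibition with less porphyrin fluorescence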
Target sequence (Q9NP58 whole entry, looked up): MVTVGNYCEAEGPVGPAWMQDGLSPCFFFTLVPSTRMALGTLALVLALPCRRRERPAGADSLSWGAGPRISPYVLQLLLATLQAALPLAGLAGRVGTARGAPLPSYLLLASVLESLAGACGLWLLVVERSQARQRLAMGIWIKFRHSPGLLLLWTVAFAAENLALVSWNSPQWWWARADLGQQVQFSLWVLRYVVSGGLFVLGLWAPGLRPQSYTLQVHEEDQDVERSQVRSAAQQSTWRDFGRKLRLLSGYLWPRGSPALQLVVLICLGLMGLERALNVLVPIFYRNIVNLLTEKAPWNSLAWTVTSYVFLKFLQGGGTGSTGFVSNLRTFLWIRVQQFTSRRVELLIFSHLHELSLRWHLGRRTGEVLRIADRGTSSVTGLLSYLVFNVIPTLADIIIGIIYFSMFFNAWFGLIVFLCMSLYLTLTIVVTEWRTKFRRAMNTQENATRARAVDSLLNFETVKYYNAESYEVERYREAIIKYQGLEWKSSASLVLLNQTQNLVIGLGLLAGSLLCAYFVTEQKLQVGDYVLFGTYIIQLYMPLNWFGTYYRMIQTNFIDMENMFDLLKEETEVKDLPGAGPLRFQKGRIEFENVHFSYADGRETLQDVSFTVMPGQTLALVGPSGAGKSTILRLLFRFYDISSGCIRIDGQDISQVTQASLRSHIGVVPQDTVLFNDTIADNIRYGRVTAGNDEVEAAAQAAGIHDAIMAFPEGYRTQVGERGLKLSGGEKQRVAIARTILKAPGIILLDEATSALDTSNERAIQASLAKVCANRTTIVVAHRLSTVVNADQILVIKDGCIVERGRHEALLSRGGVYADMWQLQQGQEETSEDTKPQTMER
PG9 binder = small molecules binding HIV-1 gp120 antibody PG9 | actives 0.43% (n = 360,000) | TR-FRET gp120-PG9 antibody binding | inhibition, % at 6.7 µM; in the data active = inhibition above about 8.5%
Granule exo inh = blocks lytic granule exocytosis. TALL-104 LAMP-1 surface exposure, flow cytometry; cells stimulated with thapsigargin and PMA. inhibition, % at 10 µM. actives 0.66% (n = 360,000);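 active = inhibition above about 55%, limit read from the data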
rCAG binder = r(CAG) repeat RNA binding. AID 651821. actives 1.3% (n = 370,000). TO-PRO-1 dye displacement fluorescence. inhibition, % at 3 µM;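 active = inhibition above the plate cutoff, the mean of all test compounds on that plate plus 3 SD, cut at about 35% in these data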;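 also: higher means more dye released from RNA so lower well fluorescence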
PG9 bind confirm = confirmation of small molecules binding HIV-1 gp120 antibody PG9. shares compounds with PG9 binder. TR-FRET PG9 antibody binding, biochemical. inhibition, % at 6.7 µM. actives 90% (n = 1,500); in the data active = inhibition above about 9%
PGV04 counter = PGV04 control antibody binding, counter-screen; TR-FRET PGV04 antibody-gp120 binding, biochemical; actives 95% (n = 1,500); shares compounds with PG9 binder; AID 651604; inhibition, % at 6.7 µM; in the data active = inhibition above about 9.5%
Numbers stand for hits; i = inactive; nt = no result shown.

SMILES	ABCB6 inh MLPCN	PG9 binder	Granule exo inh	rCAG binder	PG9 bind confirm	PGV04 counter
CCOC(=O)c1c(C)[nH]c(=S)c(C#N)c1-c1ccc(OC)cc1	i	i	i	i	nt	nt
O=C(NCCc1ccco1)C(=O)NCC1OCCCN1S(=O)(=O)c1ccccc1 (configuration not stated)	i	i	i	i	nt	nt
CCCOc1ccc(S(=O)(=O)Nc2ccccn2)c2ccccc12	i	i	i	i	nt	nt
C=C1CCc2c([nH]c3ccc(OCC(C)C)cc23)C1=O	i	i	i	i	nt	nt
COCCNC(=O)C1(C)CCCN(C(=O)c2ccc(C)c(F)c2)C1 (configuration not stated)	i	i	i	i	nt	nt
CCOC(=O)/C(C#N)=C/c1cc2ccccc2nc1N1CCCCC1	i	27	i	i	25	30
COc1ccc(C)cc1NC(=O)CSc1nnc(-c2ccc(Br)cc2)o1	i	11	i	i	19	26
Cc1ccccc1Cn1cc(COC(=O)NCC(C)C)nn1	nt	nt	nt	i	nt	nt
CCN(CC)CCN1C(=O)C(O)=C(C(=O)c2cc3cccc(OC)c3o2)C1c1ccc(F)cc1 (configuration not stated)	i	14	i	i	30	37
COC(=O)c1cc(Cl)c(NC(=O)c2cc3ccccc3o2)cc1OC	i	8.7	i	i	i	38.0
Cc1cccc(Nc2nn3c(=O)c4ccccc4nc3s2)c1	i	27.5	i	i	62.4	68.5
O=C(O)Cc1ccc2sc(-c3ccccc3)nc2c1	i	9.0	i	i	11.2	16.9
COC(=O)c1ccc(CNC(=O)c2ccc3c(c2)S(=O)(=O)N=C2CCCCCN23)cc1	i	i	i	i	nt	nt
N#CC1(NC(=O)COc2ccccc2[N+](=O)[O-])CCCCC1	i	i	i	i	nt	nt
Nc1ccc2c3c(ccc([N+](=O)[O-])c13)CC2	i	i	i	i	nt	nt
CCOC(=O)c1cnc2c(Cl)cc(Cl)cc2c1NCCOCCO	i	13	i	i	9.7	12
O=C(OCCN1CCN(C2CN(Cc3cn(Cc4ccccc4C(F)(F)F)nn3)S(=O)(=O)C2)CC1)c1cc2ccccc2o1 (configuration not stated)	nt	nt	nt	i	nt	nt
O=C(Nc1nnc(SCc2ccc(F)cc2)s1)c1ccc2ncsc2c1	i	9.7	i	i	19	25
CCOC(=O)CNC(=O)CSc1nc(C(C)C)nc2c1cnn2-c1ccccc1	i	8.6	i	i	10	15
CCOc1ccc(OCCNC(=O)C(NC(=O)c2c(F)cccc2F)C(C)C)cc1 (configuration not stated)	i	i	i	i	nt	nt
CCCCCCCCN1C(=O)[C@H](CC(=O)NCCCOCCCC)C[C@@]2(C(=O)OC)CCCCC=C12	i	i	i	i	nt	nt
CCc1ccccc1NC(=O)c1nnn(CC(=O)Nc2cccc(C)c2C)c1N	i	41	i	i	41	48
COc1ccc([N+](=O)[O-])cc1NS(=O)(=O)c1ccc(C)cc1	i	i	i	i	nt	nt
Brc1ccc(-c2nn3c(-c4ccco4)nnc3s2)o1	i	16.2	i	i	20.0	37.3
COC(=O)[C@]12C[C@H](CC(=O)N3CCOCC3)C(=O)N(Cc3ccccc3)C1=C[C@H](C(C)(C)C)O[C@@H]2C	nt	i	nt	i	nt	nt
CCC1CCCCN1CCCNC(=O)c1ccc2c(c1)c(C)c(C)n2C (configuration not stated)	i	i	i	i	nt	nt
C(=N\Nc1nc(-c2ccccc2)cs1)/c1ccncc1	i	i	i	i	nt	nt
FC(F)(F)c1cc(-c2ccccc2)nc(N2CCCCC2)n1	i	i	i	i	nt	nt
O=c1c2ccccc2sn1-c1ccc(F)cc1	i	i	i	i	nt	nt
COc1ccc2nc(-c3ccccc3)[nH]c(=O)c2c1	i	54	i	i	68	77

Source: PubChem (several laboratories)
